PubChem BioAssay AID1159580 (chemical genetic matrix, 2015)
About 2,000 (36%) of roughly 5,500 compounds were called active. Roughly 18% stayed inconclusive and do not appear here. Rule as the data show it: active = normalized growth mostly below about 0.91 (no sharp cut-off); inconclusive = no clear call, values can overlap the other calls; inactive = mostly above about 0.92. This is one part of the list.

Experiment: chemical genetic growth profiling, strain panel (AID 1159580);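 also: tested at 20 µM; growth read once vehicle control cultures reached saturation at 30 °C; 1 = growth at the plate median or of vehicle wells; lower values mean less growth of the strain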
Details: growth OD

Measured: normalized growth

CN[C@@H](C)[C@@H](O)c1ccccc1
inactive: S. cerevisiae deletion strains, locus YKL068W, hits give low values 0.978 | S. cerevisiae deletion strains, locus YKL085W, strain MDH1 (second series), hits give low values 0.992 | S. cerevisiae deletion strains, locus YKL085W, strain MDH1, hits give low values 0.992 | S. cerevisiae deletion strains, locus YKL160W, strain elf1, hits give low values 0.968 | S. cerevisiae deletion strains, locus YKL190W, strain CNB1, hits give low values 0.998 | S. cerevisiae deletion strains, locus YKR001C, strain vps1, hits give low values 0.978 | S. cerevisiae deletion strains, locus YKR026C, strain gcn3, hits give low values 0.994 | S. cerevisiae deletion strains, locus YKR091W, strain srl3, hits give low values 1 | S. cerevisiae deletion strains, locus YLL001W, strain dnm1, hits give low values 1.01 | S. cerevisiae deletion strains, locus YLL026W, hits give low values 1.01 | S. cerevisiae deletion strains, locus YLL041C, strain sdh2, hits give low values 1 | S. cerevisiae deletion strains, locus YLR027C, strain aat2, hits give low values 1 | S. cerevisiae deletion strains, locus YLR039C, strain RIC1, hits give low values 0.966 | S. cerevisiae deletion strains, locus YLR058C, strain SHM2, hits give low values 0.988 | S. cerevisiae deletion strains, locus YLR102C, strain apc9, hits give low values 0.99 | S. cerevisiae deletion strains, locus YLR113W, strain HOG1, hits give low values 0.984 | S. cerevisiae deletion strains, locus YLR221C, strain rsa3, hits give low values 0.994 | S. cerevisiae deletion strains, locus YLR258W, strain gsy2, hits give low values 0.981 | S. cerevisiae deletion strains, locus YLR262C, strain YPT6 (second series), hits give low values 1.01 | S. cerevisiae deletion strains, locus YLR262C, strain YPT6, hits give low values 0.914 | S. cerevisiae deletion strains, locus YLR268W, strain sec22, hits give low values 0.983 | S. cerevisiae deletion strains, locus YLR320W, strain mms22, hits give low values 0.985 | S. cerevisiae deletion strains, locus YLR330W, strain CHS5, hits give low values 0.987 | S. cerevisiae deletion strains, locus YLR342W, strain FKS1 (second series), hits give low values 0.99 | S. cerevisiae deletion strains, locus YLR342W, strain FKS1, hits give low values 1.01 | S. cerevisiae deletion strains, locus YLR357W, strain rsc2, hits give low values 0.972 | S. cerevisiae deletion strains, locus YLR370C, strain arc18, hits give low values 0.982 | S. cerevisiae deletion strains, locus YLR371W, strain rom2, hits give low values 0.981 | S. cerevisiae deletion strains, locus YLR384C, strain iki3, hits give low values 0.993 | S. cerevisiae deletion strains, locus YLR418C, strain cdc73, hits give low values 1.02 | S. cerevisiae deletion strains, locus YML016C, strain PPZ1, hits give low values 0.987 | S. cerevisiae deletion strains, locus YML032C, strain rad52, hits give low values 0.979 | S. cerevisiae deletion strains, locus YML120C, strain ndi1, hits give low values 1.01 | S. cerevisiae deletion strains, locus YML124C, strain tub3, hits give low values 0.99 | S. cerevisiae deletion strains, locus YMR058W, strain fet3, hits give low values 1.01 | S. cerevisiae deletion strains, locus YMR078C, strain ctf18, hits give low values 0.985 | S. cerevisiae deletion strains, locus YMR125W, strain sto1, hits give low values 0.985 | S. cerevisiae deletion strains, locus YMR129W, hits give low values 0.976 | S. cerevisiae deletion strains, locus YMR205C, strain PFK2, hits give low values 0.984 | S. cerevisiae deletion strains, locus YMR223W, strain ubp8, hits give low values 0.985 | S. cerevisiae deletion strains, locus YMR231W, strain pep5, hits give low values 0.998 | S. cerevisiae deletion strains, locus YMR263W, strain SAP30, hits give low values 1.01 | S. cerevisiae deletion strains, locus YMR307W, strain GAS1, hits give low values 0.881 | S. cerevisiae deletion strains, locus YNL067W, strain RPL9B, hits give low values 1.04 | S. cerevisiae deletion strains, locus YNL071W, strain lat1, hits give low values 1.01 | S. cerevisiae deletion strains, locus YNL183C, strain NPR1, hits give low values 0.978 | S. cerevisiae deletion strains, locus YNL209W, strain ssb2, hits give low values 0.978 | S. cerevisiae deletion strains, locus YNL233W, strain BNI4, hits give low values 1.05 | S. cerevisiae deletion strains, locus YNL248C, strain rpa49, hits give low values 0.986 | S. cerevisiae deletion strains, locus YNL250W, strain rad50, hits give low values 0.99 | S. cerevisiae deletion strains, locus YNL271C, strain bni1, hits give low values 0.976 | S. cerevisiae deletion strains, locus YNL298W, strain CLA4, hits give low values 0.97 | S. cerevisiae deletion strains, locus YNL307C, strain MCK1, hits give low values 0.992 | S. cerevisiae deletion strains, locus YNL322C, strain KRE1 (second series), hits give low values 0.977 | S. cerevisiae deletion strains, locus YNR049C, strain mso1, hits give low values 0.998 | S. cerevisiae deletion strains, locus YNR052C, strain pop2, hits give low values 0.997 | S. cerevisiae deletion strains, locus YOL006C, strain TOP1, hits give low values 1.07 | S. cerevisiae deletion strains, locus YOL012C, strain htz1 1.99 | S. cerevisiae deletion strains, locus YOL147C, strain pex11, hits give low values 0.993 | S. cerevisiae deletion strains, locus YOR001W, strain rrp6, hits give low values 0.997 | S. cerevisiae deletion strains, locus YOR061W, strain CKA2, hits give low values 0.971 | S. cerevisiae deletion strains, locus YOR069W, strain VPS5, hits give low values 0.986 | S. cerevisiae deletion strains, locus YOR070C, strain gyp1, hits give low values 0.984 | S. cerevisiae deletion strains, locus YOR080W, strain dia2, hits give low values 0.994 | S. cerevisiae deletion strains, locus YOR083W, strain WHI5, hits give low values 0.961 | S. cerevisiae deletion strains, locus YOR106W, strain vam3, hits give low values 1.01 | S. cerevisiae deletion strains, locus YOR136W, strain idh2, hits give low values 0.991 | S. cerevisiae deletion strains, locus YOR144C, strain elg1, hits give low values 0.987 | S. cerevisiae deletion strains, locus YOR184W, strain ser1, hits give low values 0.987 | S. cerevisiae deletion strains, locus YOR231W, strain MKK1, hits give low values 0.98 | S. cerevisiae deletion strains, locus YOR265W, strain rbl2, hits give low values 1 | S. cerevisiae deletion strains, locus YOR270C, strain vph1, hits give low values 1.04 | S. cerevisiae deletion strains, locus YOR290C, strain snf2, hits give low values 0.972 | S. cerevisiae deletion strains, locus YOR316C, strain cot1, hits give low values 0.986 | S. cerevisiae deletion strains, locus YPL051W, strain arl3, hits give low values 0.99 | S. cerevisiae deletion strains, locus YPL078C, strain atp4, hits give low values 1.02 | S. cerevisiae deletion strains, locus YPL106C, strain sse1, hits give low values 0.937 | S. cerevisiae deletion strains, locus YPL240C, strain hsp82, hits give low values 0.993 | S. cerevisiae deletion strains, locus YPL241C, strain CIN2, hits give low values 0.979 | S. cerevisiae deletion strains, locus YPL256C, strain CLN2, hits give low values 1.03 | S. cerevisiae deletion strains, locus YPR119W, strain clb2, hits give low values 0.983 | S. cerevisiae deletion strains, locus YPR141C, strain kar3, hits give low values 0.989 | S. cerevisiae deletion strains, locus YPR163C, strain tif3, hits give low values 0.989 | S. cerevisiae deletion strains, locus YPR167C, strain met16, hits give low values 0.988 | S. cerevisiae deletion strains, strain wtn01, hits give low values 1 | S. cerevisiae strains, strain wild type, hits give low values 0.987
